# Screens (PubChem)
# LANA DNA inh: blocks KSHV LANA C-terminal domain binding to DNA; MBP-C-LANA/FAM-LBS DNA binding, fluorescence polarization; inhibition, % at 9 µM; 340,000 tested, 0.078% active;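 active = highest replicate inhibition at or above 60% at 9 µM, even if other replicates fall short; inactive = all replicates below 60% inhibition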;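 also: 0% = neutral control wells and 100% = 4 µM acridine orange control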
# eLon inh: E. coli protease La inhibition | AID 602123 | inhibition, % at 7.94 µM | P0A9M0 | 360,000 tested, 0.42% active | purified E. coli Lon protease, fluorescence polarization; in the data active = inhibition above about 13%, passing the limit was not always enough;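 also: 0% = enzyme with probe and DMSO and 100% = no enzyme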
# Keap1 Nrf2 FP: Keap1-Nrf2 (human) interaction inhibition | AID 504523 | Q14145 | Keap1 Kelch-Nrf2 peptide fluorescence polarization, 1536-well | inhibition, % at 9.4 µM | 340,000 tested, 0.15% active; in the data active = inhibition above about 12%;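 also: human Keap1 Kelch domain with fluorescein labeled Nrf2 9mer peptide probe; 0% = neutral control wells and 100% = peptide positive control; higher means more block of Keap1 binding to Nrf2 peptide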
# Target sequence (Q14145 whole entry, looked up, the tested form may be a part): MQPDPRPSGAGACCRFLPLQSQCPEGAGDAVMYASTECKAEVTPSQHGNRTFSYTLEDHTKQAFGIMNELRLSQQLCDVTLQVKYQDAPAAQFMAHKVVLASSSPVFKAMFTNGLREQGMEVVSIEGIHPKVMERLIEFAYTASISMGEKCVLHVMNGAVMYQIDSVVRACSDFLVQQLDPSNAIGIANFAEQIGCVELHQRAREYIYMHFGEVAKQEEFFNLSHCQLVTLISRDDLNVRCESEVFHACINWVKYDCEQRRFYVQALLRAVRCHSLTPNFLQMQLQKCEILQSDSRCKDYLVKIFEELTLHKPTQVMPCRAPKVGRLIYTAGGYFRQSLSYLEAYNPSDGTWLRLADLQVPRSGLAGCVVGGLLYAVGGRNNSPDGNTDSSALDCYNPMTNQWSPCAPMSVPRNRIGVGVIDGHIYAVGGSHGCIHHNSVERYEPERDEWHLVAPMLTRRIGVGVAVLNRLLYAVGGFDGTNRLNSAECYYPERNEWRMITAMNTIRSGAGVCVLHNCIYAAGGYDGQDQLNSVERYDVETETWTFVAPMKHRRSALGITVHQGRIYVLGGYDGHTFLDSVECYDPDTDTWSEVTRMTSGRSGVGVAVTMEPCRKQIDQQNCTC
# cardiac RTF act: increases calcium sensitivity of human cardiac regulated thin filaments; P19429+P45379; IANBD-labeled TnC RTF fluorescence at EC20 calcium; 0% EC20 calcium, 100% full calcium; activation, % at 7.2 µM; 340,000 tested, 0.24% active; AID 493008;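 active = activation above the mean over all tested compounds plus 3 SD, cut at about 30% in these data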;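 also: rise in fluorescence read as greater calcium sensitivity of cardiac thin filaments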
# Cardiac RTF inh: cardiac RTF calcium desensitization; inhibition, % at 7.15 µM; AID 493244; 340,000 tested, 0.12% active; P19429+P45379; IANBD-labeled cardiac RTF, Ca2+ fluorescence;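 active = inhibition above the mean inhibition of all tested compounds plus 3 SD, cut at about 17% in these data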;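 also: assay run at fixed EC70 calcium of 1.6 mM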
# E coli Lon conf: E. coli Lon inhibition confirmation; shares compounds with eLon inh; purified E. coli Lon, fluorescence polarization; inhibition, % at 7.94 µM; 1,400 tested, 31% active; AID 602230; in the data active = inhibition above about 16%;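 also: 0% = enzyme with probe and DMSO and 100% = no enzyme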
# * marks the source's active call; other numbers are inactive results; . = no result shown; + = active, no number. In the library only some 0.82% were active in any assay of this set; here they are far more common.
SMILES,LANA DNA inh,eLon inh,Keap1 Nrf2 FP,cardiac RTF act,Cardiac RTF inh,E coli Lon conf
CCCCc1ncc(CN2CCC(n3nccc3NC(=O)c3ccccc3Cl)CC2)[nH]1,-1,19*,-3,1,-7,6
CC(=O)c1c(C)[nH]c(C(=O)CSc2nnc(-c3ccco3)n2Cc2ccccc2)c1C,1,1,-4,-1,-4,.
O=C(Cn1ccc2ccccc2c1=O)NCCC(=O)N1CCN(c2ccccc2)CC1,1,-4,-2,-8,-3,.
Oc1c(Br)cc(/C=N/n2c(-c3ccccc3)n[nH]c2=S)cc1Br,-7,4,-3,1,0,.
Cc1ccc2c(c1)c(C)c(C)n2CC(O)Cn1nc(C)c(Br)c1C (stereo not given),1,15*,-6,-11,6,23*
COCC(=O)NCc1ccc2c(c1)cc(C)n2C,4,11,-2,-1,-5,.
CCOc1ccc(-n2c(Cc3cc(=O)[nH]c(=O)[nH]3)nnc2SCC(=O)OC)cc1,-1,16*,-4,-2,0,13
C/[N+]([O-])=C\c1cccc(OCCN2CCN(c3ncc(C(F)(F)F)cc3Cl)CC2)c1,1,10,1,-3,-1,.
Cc1sc2ncn(CC(=O)NCC(=O)N3CCN(c4ccccc4F)CC3)c(=O)c2c1C,0,19*,2,-7,4,-29
CCc1cc(=O)oc2cc(OC(=O)CN3C(=O)NC4(CCCC4)C3=O)ccc12,0,7,-26,2,-3,.
COc1ccc2c(c1)c1c(c(=O)n(-c3ccc(C)cc3)c(=O)n1CC(=O)NCC1CCCO1)n2C (stereo not given),.,-1,.,.,.,.
COCCNC(=O)c1c[nH]c2ccc(S(=O)(=O)Nc3ccccc3F)cc2c1=O,-1,18*,-1,-2,-1,9
CCOC(=O)N1CC=C2C(C#N)=C(N)C(C#N)(C#N)[C@H](c3ccsc3)[C@H]2C1,6,2,-11,1,-12,.
O=C(NC12CC3CC(CC(C3)C1)C2)c1cc([N+](=O)[O-])ccc1N1CCOCC1,4,19*,-4,0,6,-7
O=C(NN1C(=O)NC2(CCCCC2)C1=O)c1cccs1,1,-3,-5,1,15,.
CCSc1nnc(Cc2cc(=O)[nH]c(=O)[nH]2)n1-c1ccc(F)cc1,0,-3,-3,8,-4,.
CNC(=O)C(=O)NCC1OCCCN1S(=O)(=O)c1ccc(F)cc1C (stereo not given),0,-3,-1,-3,2,.
CCOc1ccc(S(=O)(=O)NCCc2ccccn2)cc1,1,-5,-3,-2,4,.
Cc1ccc(-c2ccccc2NC(=O)CS(=O)CC(=O)Nc2ccc(C)c(Cl)c2)o1 (stereo not given),2,114*,3,4,1,16*
Cc1nc(N2CCc3ccccc3C2)[nH]c(=O)c1Cc1ccccc1,-1,9,-8,0,-5,.
CC1(C)CC(=O)C(C=Nc2cccnc2/N=C/C2=C(O)CC(C)(C)CC2=O)=C(O)C1,1,52*,-6,-4,-22,-3
O=C(N/N=C/c1cc2c3c(c1O)CCCN3CCC2)c1ccccc1O,4,67*,-6,8,2,104*
CCOC(=O)c1c(C)oc2c1c(C=NCCC(=O)O)c(O)c1ccccc12,-1,15*,-5,0,-4,30*
CCC(=O)NNC(=O)c1cc(COc2cc(Cl)cc(Cl)c2)on1,1,15,4,-2,-2,.
O=C1N=C(N2C=CC(=C3C=CNC=C3)C=C2)/C(=C/N=NC(=O)c2ccccc2O)S1,18,40*,7,11,-11,41*
SMILES,LANA DNA inh,eLon inh,Keap1 Nrf2 FP,cardiac RTF act,Cardiac RTF inh,E coli Lon conf
CC(C)(C)c1nnc2sc(SCC(=O)N3CCCCC3)nn2c1=O,-2,-6,-1,1,-8,.
O=C(N/N=C/c1ccc(-c2ccc(S(=O)(=O)Nc3ncccn3)cc2)o1)c1cc2ccccc2cc1O,2,26*,3,-18,15,30*
O=c1c(/C=C(\O)c2ccc(F)cc2)nc2ccccc2n1-c1ccccc1,33,+,-21,51*,-13,-205
CC1(C)CC(=O)C(C=Nc2ccc(O)c(N=CC3=C(O)CC(C)(C)CC3=O)c2)=C(O)C1,-1,-31,-2,6,-13,.
CCCCCN(C(=O)CCC(=O)OCC(=O)N1C(C)CCCC1C)c1c(N)n(CCCC)c(=O)[nH]c1=O (stereo not given),-1,-6,1,3,-1,.
O=C(CN(Cc1ccco1)C(=O)c1ccccc1F)Nc1ccccc1C(F)(F)F,1,7,-3,-1,-7,.
C/C=C(\C)C(=O)OC1c2c(ccc3ccc(=O)oc23)OC(C)(C)C1OC(C)=O (stereo not given),2,-1,2,-4,-9,.
